Hits are enriched below; roughly 0.9% of the tested compounds scored in any of these assays.
PPARg SRC-2 ag: agonists of SRC-2 recruitment by human PPARgamma. PPARgamma LBD-SRC-2 recruitment, biochemical. 200,000 compounds, 0.34% hits. activation, % at 8 µM. AID 1032; in the data active = activation above about 22%;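 also: 0% = vehicle and 100% = reference agonist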
TR-FRET SRC-2 ct: counter-screen for PPARgamma SRC-2 recruitment agonists: TR-FRET artefact; AID 1049; 200,000 compounds, 0.4% hits; TR-FRET ratio at 8 µM; hits give high values
PPARg SRC3 recr: PPARgamma-driven SRC-3 recruitment agonism; P37231; biochemical PPARgamma/SRC-3 coactivator recruitment assay; activation, % at 8 µM; 200,000 compounds, 0.26% hits; AID 731; in the data active = activation above about 23%;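 also: 0% = DMSO and 100% = reference agonist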
SRC3 TRFRET art: counter-screen for PPARgamma SRC-3 recruitment agonists: TR-FRET artefact | PPARgamma/SRC-3 format; hits give high values | TR-FRET ratio at 8 µM | 99,000 compounds, 0.39% hits | AID 1048
PPARg SRC1 recr: promotes SRC-1 coactivator recruitment by human PPARgamma | AID 631 | 200,000 compounds, 0.41% hits | PPARgamma-SRC-1 coactivator recruitment biochemical assay | P37231 | activation, % at 8 µM; in the data active = activation above about 19%;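 also: 0% = DMSO and 100% = reference agonist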
SRC1 TRFRET art: counter-screen for PPARgamma SRC-1 recruitment agonists: TR-FRET artefact; TR-FRET detection artefact counter-screen, emission ratio; hits give high values; TR-FRET ratio at 8 µM; 99,000 compounds, 0.34% hits; AID 1051; in the data active = TR-FRET ratio above about 2300
PPARg SRC2 conf: confirmation of agonists of SRC-2 recruitment by human PPARgamma. shares compounds with PPARg SRC3 recr. 790 compounds, 52% hits. biochemical SRC-2 recruitment by PPARgamma. activation, % at 8 µM; in the data active = activation above about 22%;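 also: 0% = vehicle alone and 100% = reference agonist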
PPARg SRC1 ag: human PPARgamma SRC-1 recruitment agonism, confirmation | shares compounds with PPARg SRC3 recr | PPARgamma–SRC-1 coactivator recruitment biochemical assay | 790 compounds, 43% hits | activation, % at 8 µM; in the data active = activation above about 20%;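 also: 0% = vehicle wells and 100% = reference agonist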
PPARg SRC3 conf: confirmation of agonists of SRC-3 recruitment by human PPARgamma; activation, % at 8 µM; shares compounds with PPARg SRC3 recr; biochemical PPARgamma-SRC-3 coactivator recruitment, agonist mode; 790 compounds, 29% hits; in the data active = activation above about 24%;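 also: 0% = vehicle wells and 100% = reference agonist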
Target sequence (P37231 whole entry, looked up): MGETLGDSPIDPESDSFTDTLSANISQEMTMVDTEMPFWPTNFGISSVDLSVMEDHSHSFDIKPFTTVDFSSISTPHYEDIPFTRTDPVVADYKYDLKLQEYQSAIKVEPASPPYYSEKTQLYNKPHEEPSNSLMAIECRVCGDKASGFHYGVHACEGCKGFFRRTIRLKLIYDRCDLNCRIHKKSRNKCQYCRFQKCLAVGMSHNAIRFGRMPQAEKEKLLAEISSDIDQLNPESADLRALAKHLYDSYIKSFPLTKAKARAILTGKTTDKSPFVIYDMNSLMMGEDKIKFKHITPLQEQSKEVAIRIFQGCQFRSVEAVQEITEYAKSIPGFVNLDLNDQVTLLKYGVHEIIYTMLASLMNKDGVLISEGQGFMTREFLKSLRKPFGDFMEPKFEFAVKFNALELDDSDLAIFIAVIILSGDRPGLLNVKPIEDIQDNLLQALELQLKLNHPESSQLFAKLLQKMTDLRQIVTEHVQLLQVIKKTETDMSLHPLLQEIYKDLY
Target sequence (Q9Y6Q9 whole entry, looked up): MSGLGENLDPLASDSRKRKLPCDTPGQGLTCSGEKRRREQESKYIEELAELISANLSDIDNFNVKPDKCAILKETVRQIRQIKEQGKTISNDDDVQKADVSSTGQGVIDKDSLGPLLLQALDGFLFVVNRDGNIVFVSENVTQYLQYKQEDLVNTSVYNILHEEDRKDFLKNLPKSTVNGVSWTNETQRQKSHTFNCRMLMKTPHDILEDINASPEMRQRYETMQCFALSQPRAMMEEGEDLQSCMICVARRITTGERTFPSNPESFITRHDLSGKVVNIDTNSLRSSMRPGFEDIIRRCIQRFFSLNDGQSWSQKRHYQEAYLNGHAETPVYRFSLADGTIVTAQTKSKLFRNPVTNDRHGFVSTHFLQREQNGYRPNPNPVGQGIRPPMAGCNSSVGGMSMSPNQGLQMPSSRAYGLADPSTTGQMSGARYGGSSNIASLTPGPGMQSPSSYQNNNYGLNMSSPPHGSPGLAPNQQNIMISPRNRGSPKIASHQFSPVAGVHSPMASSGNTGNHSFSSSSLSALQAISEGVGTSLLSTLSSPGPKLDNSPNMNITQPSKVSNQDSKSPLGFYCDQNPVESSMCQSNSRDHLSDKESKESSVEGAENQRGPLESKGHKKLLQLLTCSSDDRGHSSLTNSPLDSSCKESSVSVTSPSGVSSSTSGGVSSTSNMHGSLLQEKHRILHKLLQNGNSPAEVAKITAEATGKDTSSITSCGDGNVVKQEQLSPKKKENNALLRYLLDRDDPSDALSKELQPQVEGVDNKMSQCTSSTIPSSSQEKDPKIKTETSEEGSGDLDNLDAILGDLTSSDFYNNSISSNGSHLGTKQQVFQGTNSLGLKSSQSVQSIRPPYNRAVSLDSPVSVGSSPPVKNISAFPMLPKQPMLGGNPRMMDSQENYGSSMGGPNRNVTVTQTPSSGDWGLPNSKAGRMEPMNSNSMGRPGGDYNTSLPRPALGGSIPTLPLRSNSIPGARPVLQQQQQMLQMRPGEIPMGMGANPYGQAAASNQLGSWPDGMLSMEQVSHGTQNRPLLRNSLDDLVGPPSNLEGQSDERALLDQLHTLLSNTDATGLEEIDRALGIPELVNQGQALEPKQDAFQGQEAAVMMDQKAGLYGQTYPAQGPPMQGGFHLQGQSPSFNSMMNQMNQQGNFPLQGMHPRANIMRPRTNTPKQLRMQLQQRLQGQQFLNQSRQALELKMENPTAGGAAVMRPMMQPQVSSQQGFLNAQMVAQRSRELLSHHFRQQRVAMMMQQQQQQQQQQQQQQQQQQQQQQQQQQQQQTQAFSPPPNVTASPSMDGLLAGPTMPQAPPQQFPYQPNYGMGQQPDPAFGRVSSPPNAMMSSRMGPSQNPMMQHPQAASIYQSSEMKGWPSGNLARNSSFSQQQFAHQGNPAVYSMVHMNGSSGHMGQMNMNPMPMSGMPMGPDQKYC
An asterisk follows results filed as active; x = not tested or not shown. Rule as the data show it, unless noted: active = TR-FRET ratio above about 2000; inactive = the rest.

SMILES	PPARg SRC-2 ag	TR-FRET SRC-2 ct	PPARg SRC3 recr	SRC3 TRFRET art	PPARg SRC1 recr	SRC1 TRFRET art	PPARg SRC2 conf	PPARg SRC1 ag	PPARg SRC3 conf
CCn1c(=O)cc(SCC(=O)Nc2ccc(OC)c(OC)c2)c2ccccc21	42*	2203*	34*	x	20*	x	48*	33*	32*
COc1ccc(CCCc2n[nH]c(=S)o2)cc1	-2	2009*	-1	1430	7	1887	x	x	x
CC1(C)Cc2ccccc2-c2nnc(SCC(=O)N3CCc4ccccc43)n21	17	1651	25	x	24*	x	13	13	11
O=[N+]([O-])c1ccc2[nH]c(O)c(N=NC(=S)NCC3CCCO3)c2c1 (stereo not drawn)	-4	1299	-6	1631	3	1664	x	x	x
O=C(CN1CCC(n2nnc3cc(C(F)(F)F)ccc32)CC1)NNC(=O)c1ccco1	-3	1428	6	1537	2	1656	x	x	x
O=C(CSc1nc2scc(-c3ccco3)c2c(=O)n1-c1ccccc1)N1CCOCC1	35*	2021*	37*	x	23*	x	26*	21*	19
CCOC(=O)C1CCN(C(=O)CSc2c3c(nc4ccccc24)CCC3)CC1	23*	1921	9	1925	17	1938	24*	13	13
CSc1ccc(/C=C/C(=O)c2ccc(NC(=O)C(C)C)cc2)cc1	8	1546	0	x	-5	x	x	x	x
CC(C)CSC1=NSC2=NC(=O)/C(=C\c3coc4ccccc4c3=O)C(=N)N12	5	1797	12	1817	7	1912	x	x	x
CC(C)C(OC(=O)c1cc2occc2n1C)C(=O)NCc1ccc2c(c1)OCO2 (stereo not drawn)	13	1600	31*	1951	33*	1700	11	21*	20
COc1cccc(C2C3=C(Nc4[nH]n(-c5ccccc5)c(=O)c42)c2ccccc2C3=O)c1 (stereo not drawn)	15	1497	33*	1497	22*	1698	54*	54*	56*
O=C(CCC(=O)Nc1ccc(Cl)cc1Cl)N/N=C/c1ccc([N+](=O)[O-])o1	5	1572	1	1498	3	1784	x	x	x
CC1CCN(C(=O)COC(=O)c2cc(Cl)cc(Cl)c2N)CC1	8	1537	8	x	0	x	x	x	x
CCOC(=O)C1CCCN(CC(=O)Nc2c(C(=O)OC)[nH]c3ccc(Br)cc23)C1 (stereo not drawn)	40*	2688*	42*	x	26*	x	34*	23*	24*
CC1CCCCC1NC(=O)CO/N=C/c1ccccc1OC(F)F (stereo not drawn)	-5	1457	-5	1284	-1	1668	x	x	x
CS(=O)(=O)N1CCN(c2nc(-c3ccccc3)cs2)CC1	-1	1400	5	x	4	x	x	x	x
CCSc1nc2c(c(=O)[nH]c(=O)n2C)n1C	15	1656	4	x	8	x	x	x	x
CCSc1cnn(-c2ccccc2)c(=O)c1SCC	96*	3615*	123*	x	68*	x	65*	41*	47*
Cc1cc2cc(CNS(=O)(=O)c3ccc4ccccc4c3)ccc2n1C	21	3303*	38*	x	18	x	104*	79*	65*
COC(=O)c1cc(Br)c(=O)n(-c2nccs2)c1	57*	2990*	74*	x	37*	x	22*	10	16
O=c1[nH]c2sc3c(c2c(=O)n1Cc1ccccc1)CCC3	10	1537	-1	x	-1	x	x	x	x
Cc1ccc2nc(N3C(=O)C(O)=C(C(=O)c4ccc(C)o4)C3c3cccc(O)c3)sc2c1 (stereo not drawn)	24*	1951	10	1853	15	2305	4	4	2
CN(C)c1ccc(NC(=O)Oc2ccccc2)cc1	58*	2246*	91*	x	15	x	7	3	5
CCOC(=O)COc1c(/C=N\O)cc(Cl)cc1OC	11	1862	0	1706	10	1967	x	x	x
O=C(CNc1cccc([N+](=O)[O-])c1)N/N=C/c1ccc(F)cc1	-6	1485	1	1516	-3	1640	x	x	x
SMILES	PPARg SRC-2 ag	TR-FRET SRC-2 ct	PPARg SRC3 recr	SRC3 TRFRET art	PPARg SRC1 recr	SRC1 TRFRET art	PPARg SRC2 conf	PPARg SRC1 ag	PPARg SRC3 conf
Cn1c(C(=O)NCCCN2CCOCC2)cc2c(=O)n(C)c3ccccc3c21	8	1527	-9	x	-1	x	x	x	x
Nc1ccc(O)c2c1C(=O)c1ccccc1C2=O	32*	2073*	21	2307*	24*	2546*	17	11	10
Cc1ccccc1-n1c(=S)[nH]c2nc3c(cc2c1=O)CCCC3	-5	1366	3	1483	-5	1728	x	x	x
COc1ccc(Br)cc1CNc1ccc(O)cc1	23*	1752	18	x	10	x	7	5	6
CN(CCCNC(=O)CSc1cc(=O)n(C)c2ccc(Cl)cc12)Cc1ccccc1	58*	2374*	46*	3068*	51*	3259*	40*	24*	24
Cn1c(=O)c2c(nc(NCCOc3ccc(F)cc3)n2C)n(C)c1=O	1	1584	1	1399	-3	1645	x	x	x
CSc1ccccc1-c1nnc(-c2ccccc2)o1	0	1741	9	x	0	x	x	x	x
COc1ccccc1OCC(=O)Nc1nnc(-c2ccco2)s1	31*	2199*	35*	x	28*	x	24*	21*	15
O=C(Nc1ccc(N2CCOCC2)cc1N1CCOCC1)c1ccc([N+](=O)[O-])cc1	14	1418	27*	x	3	x	3	0	2
Cc1nn(Cc2ccccc2Cl)c(C)c1C(=O)NCCN1C(=O)S/C(=C\c2ccccc2)C1=O	18	1519	23*	1547	23*	1779	6	22*	14
c1ccc(-c2nc3ccccc3s2)nc1	0	1587	1	x	0	x	x	x	x
Cc1cc(NC(=O)COc2ccc3oc4ccccc4c3c2)no1	21	1701	11	x	27*	x	12	13	7
Cc1ccc(SCc2cc(=O)c3c(=O)n(-c4ccccc4)[nH]c3[nH]2)cc1	-5	1351	6	1663	2	1837	x	x	x
Cc1c(NS(=O)(=O)c2ccc3c(c2)OCCO3)cccc1-c1nc2cccnc2s1	-3	1991*	3	x	10	x	x	x	x
O=C(Nc1cccc(NC(=O)c2ccc(Br)o2)n1)c1ccc(Br)o1	14	1847	12	x	19*	x	6	3	2
COc1ccc(NC(=O)CSc2c3c(nc4ccccc24)CCCC3)c(OC)c1	27*	1985*	17	1880	26*	2200	26*	13	17

Screening results deposited in PubChem by The Scripps Research Institute Molecular Screening Center.
